Assay outcomes (PubChem)
This is one part of a sample in which hits are shown more often than they occur.
Pf Dd2 inh: inhibitors of Plasmodium falciparum Dd2 growth; P. falciparum Dd2 growth, SYBR Green, 72 h; Potency, µM (highest dose often 28.9 µM), inactives show at the top dose activity, negative = inhibition, most hits filed as inhibitors; AID 1347417; hit rate 4.3% among 120,000; active means well fitted inhibition curve with a large enough effect;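 further: plate controls were DMSO vehicle for no effect and reference drug for full effect; nearly all actives have a fitted effect of over 65% in size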
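Infected erythrocytes (Dd2, 0.3% parasitemia, 2.5% hematocrit final) are added to compound in RPMI-1640/Albumax II medium, grown 72 h at 37C in low oxygen, then lysed with saponin/Triton-X containing SYBR Green and read by fluorescence.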
* = called active by the depositor; i = inactive; [ ] = remark or other dose. Potency means the concentration at half of the fitted maximal effect.

SMILES	Pf Dd2 inh
COC(=O)c1ccc2nc(C[C@@H]3C[C@@H](C(C)C)[C@H](CNC(=O)C4CCCCC4)C=C3C)[nH]c2c1	11.2µM*
COc1ccc(-c2ccnc(-c3nnc(C)n3C(C)C)c2)cc1OC	-7.9%[44.1 µM]
CN(C)c1ccc(C(=O)Nc2ccc(-c3nc4ccccc4o3)cc2)cc1	-25.3%
O=C(C1CCN(c2nc(-c3ccccc3)nc3c2CCC3)CC1)N1CCNCC1	12.6µM*
CC(C)c1nc2c(c(-c3ccc(O)cc3)n1)CCN(C(=O)c1cccc(Cl)c1)CC2	7.94µM*
O=C1CC(c2ccccc2)N(C(=O)C2CC2)CCCN(C(=O)c2ccncc2)CCN1 (stereo not given)	18.4%
COc1ccc(C)cc1NC(=O)Cn1c(N(C)Cc2ccccc2)nc(C)cc1=O	-38.2%
O=C(NC1CCN(c2cc(-c3ccc(F)cc3)[nH]n2)CC1)c1cnccn1	i
CCC(=O)N1CCN(c2nc3c(s2)CC(C(=O)NCc2cccc(OC)c2)CC3)CC1 (stereo not given)	-4.1%
O=C(c1ccc[n+]([O-])c1)N1CCC2(CCCN(CC3CCCCC3)C2=O)C1 (stereo not given)	2.3%
CCC1=C(C(=O)OC)C(c2cccc(F)c2)N2C(CC(=O)NCc3cccc(F)c3)=CSC2=N1 (stereo not given)	2.51µM*
O=C(COc1ccccc1)NC1CCCc2c1[nH]c1ccccc21 (stereo not given)	i
CCN(CC)CCCNC(=O)c1nn(C)c2c1CSc1ccccc1-2	5.62µM*
CC(C)CCNC(=O)NC1CCN(C(=O)N2CC3CC(C2)[C@H]2CCCC(=O)N2C3)CC1 (stereo not given in full)	-20.6%
Cc1nc2c(c(-c3ccc(O)cc3)n1)CN(Cc1ccccn1)CCC2	i
O=C(Cc1ccccc1)NCC(=O)N1CCCCCCNC(=O)CC1c1ccccc1 (stereo not given)	i
Cc1ccccc1Cn1c(=O)n(CC2CCC(C(=O)N3CCOCC3)CC2)c(=O)c2sccc21 (stereo not given)	-18.5%
COc1ccccc1CN1CCC2(CC1)CC(C(=O)O)N(C(C)=O)C2 (stereo not given)	6.0%
CCOc1cc(=O)n2c(c1C(=O)NC1CCCCCC1)CCCC2	51.4%
O=C(NCc1ccccc1)c1ccc(CSc2nc3cccnc3n2Cc2ccccc2F)cc1	3.0%
Cc1nn(C)c(C)c1S(=O)(=O)N1CCC(c2noc(C3CC3)n2)C1 (stereo not given)	30.1%[5.79 µM]
Cc1noc(C)c1-c1cc2cc(C(C)C)oc2c(NCCN2CCOCC2)n1	10µM*
O=C(c1ccc(Cl)cc1)N1CC2(CCN(Cc3cccnc3)CC2)Cc2ccccc21	-26.5%
Cc1cc2cc(-c3c(C)noc3C)nc(-c3cccc([S+](C)(=O)[O-])c3)c2o1	-21.4%[44.1 µM]
CCCS(=O)(=O)N1CCC2(CCCN(Cc3cccc(F)c3F)C2=O)C1 (stereo not given)	i
SMILES	Pf Dd2 inh
CCc1ccc2c(c1)NC(c1ccc(F)cc1)=NC(c1ccncc1)=N2	-13.2%
CC1=C[C@@H](CNC(=O)c2ccccc2)[C@H](C(C)C)C[C@H]1CC(=O)N1CCCC1	11.2µM*
COc1ccc(CN2C(=O)CO[C@H](c3ccc(NC(=O)Cc4ccccc4)cc3)[C@H]2CO)cc1	i
CCOc1ccc(NC(=O)c2c(NCc3ccc(C)o3)sc3c2CCCCC3)cc1	11.2µM*
COc1cccc(N2C(=O)NC(=NC3CCCC3)C23CCCN(C(=O)c2ccc(C)cc2)C3)c1 (stereo not given)	20.2%
CC1=C(C(N)=O)C(c2cccc(C)c2)n2nc(-c3ccc(Cl)cc3)nc2N1 (stereo not given)	3.5%
COc1ccccc1-c1ccc(CN)cc1	-26.5%[44.1 µM]
CC(C)c1ccc(-c2noc(SCC(=O)N(C)c3ccc(F)cc3)n2)cc1	0.794µM*
CC(=O)N1CCN(c2ncnc3c2CN(c2ccccc2C)C(=O)CN3C)CC1	-7.3%
Cc1ccc(N2CC(c3noc(-c4ccc5c(c4)OCO5)n3)CC2=O)cc1 (stereo not given)	28.5%
CCCN1CCC2(CCN([S+](=O)([O-])c3cccc(C(F)(F)F)c3)CC2)Oc2ccccc21	-25.0%
COc1ccc(CCNc2ncnc3c2CN(c2ccc(Cl)cc2)C(=O)N(C)C3)cc1	-4.4%
COCc1cc(CC2(NCc3ccc(F)cc3)COC2)no1	-3.6%[44.1 µM]
OCC1CN(C2CCC2)CC12CCN(Cc1cc(F)c(F)c(F)c1)CC2 (stereo not given)	-11.6%
O=C1C(N2CCN(S(=O)(=O)c3ccc(Cl)cc3)CC2)CCN1CCc1ccccc1 (stereo not given)	i
CCCNC(=O)C1CCN(c2ncnc3c2nc2n3CCCCC2)CC1	-8.7%
Oc1ccc(-c2nc(C3CC3)nc3c2CCN(Cc2ccccc2)CC3)cc1	-8.2%
Cc1ccc(C(=O)Nc2c(C)nc3ccccn3c2=O)cc1	16.5%
O=C1CCN(S(=O)(=O)c2ccccc2)CCCN(C(=O)NCc2ccccc2)CCN1	1.6%
COc1cccc(CNC(=O)Cn2ccn3nc4c(c3c2=O)CCCCC4)c1OC	i
CCC1CN(C(=O)N2CCC(C(=O)NCCN(CC)CC)CC2)c2cc(C)ccc2O1 (stereo not given)	i
